# According to article PMC7862700, “An all-to-all approach to the identification of sequence-specific readers for epigenetic DNA modifications on cytosine”:
# How the values were obtained:
# Experiment in all cases: DAPPL (digital affinity profiling via proximity ligation, sequencing); 10 mM Tris-HCl pH 7.5, 50 mM NaCl, 1 mM DTT, 4% glycerol, room temperature, 30 min; GST-TFs on glutathione beads, 16-mer random dsDNA library, 0.1% formaldehyde crosslink after washing; high values mean tight binding
# FLI1 = molecular target: T1, FLI1 (Homo sapiens, UniProt Q01543 1-452); settings: protein: recombinant; tags: N-terminal GST; dsDNA, one strand shown
# T1 sequence: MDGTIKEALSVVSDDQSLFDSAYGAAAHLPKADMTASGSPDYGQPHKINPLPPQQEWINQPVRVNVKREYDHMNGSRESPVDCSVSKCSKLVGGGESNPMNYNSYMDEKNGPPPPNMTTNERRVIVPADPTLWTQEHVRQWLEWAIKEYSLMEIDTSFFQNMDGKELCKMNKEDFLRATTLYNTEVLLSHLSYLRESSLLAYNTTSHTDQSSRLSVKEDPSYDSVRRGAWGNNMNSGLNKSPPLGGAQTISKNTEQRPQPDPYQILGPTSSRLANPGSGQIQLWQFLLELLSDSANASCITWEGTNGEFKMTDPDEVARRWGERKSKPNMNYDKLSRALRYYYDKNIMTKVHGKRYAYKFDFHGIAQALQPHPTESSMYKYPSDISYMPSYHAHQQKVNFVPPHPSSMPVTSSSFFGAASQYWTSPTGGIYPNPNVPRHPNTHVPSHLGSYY
# How it was run: (§1)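 GST fusions of human transcription factors were expressed in yeast and captured with glutathione beads. Once given DNA barcodes and pooled alongside a tag-only sample, they were incubated for 30 min at room temperature with 200 nmole of a random double-stranded 16-mer DNA library in Tris/NaCl/DTT/glycerol buffer, then washed, crosslinked (0.1% formaldehyde), proximity-ligated, PCR-amplified and sequenced on an Illumina NextSeq500. The binding signal of each hexamer is its read frequency for a factor divided by its frequency for the tag-only sample.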
# ELK1 = molecular target: T2, ELK1 (Homo sapiens, UniProt P19419 1-428); settings: protein: recombinant; tags: N-terminal GST; dsDNA, one strand shown
# T2 sequence: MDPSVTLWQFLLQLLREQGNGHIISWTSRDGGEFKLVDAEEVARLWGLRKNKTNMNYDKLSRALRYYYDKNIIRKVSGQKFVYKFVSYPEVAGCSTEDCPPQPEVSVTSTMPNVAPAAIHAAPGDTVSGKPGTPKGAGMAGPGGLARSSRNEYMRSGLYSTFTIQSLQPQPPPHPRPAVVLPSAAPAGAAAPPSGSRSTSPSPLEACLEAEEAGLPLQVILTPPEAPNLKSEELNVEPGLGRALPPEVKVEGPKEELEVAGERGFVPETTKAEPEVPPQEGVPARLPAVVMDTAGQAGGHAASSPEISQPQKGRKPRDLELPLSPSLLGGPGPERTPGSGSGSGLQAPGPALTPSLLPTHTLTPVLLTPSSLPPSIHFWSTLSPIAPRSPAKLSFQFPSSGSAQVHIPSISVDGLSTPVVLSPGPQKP
# How it was run: as §1
# GABPA = molecular target: T3, GABPA (Homo sapiens, UniProt Q06546 1-454); settings: protein: recombinant; tags: N-terminal GST; dsDNA, one strand shown
# T3 sequence: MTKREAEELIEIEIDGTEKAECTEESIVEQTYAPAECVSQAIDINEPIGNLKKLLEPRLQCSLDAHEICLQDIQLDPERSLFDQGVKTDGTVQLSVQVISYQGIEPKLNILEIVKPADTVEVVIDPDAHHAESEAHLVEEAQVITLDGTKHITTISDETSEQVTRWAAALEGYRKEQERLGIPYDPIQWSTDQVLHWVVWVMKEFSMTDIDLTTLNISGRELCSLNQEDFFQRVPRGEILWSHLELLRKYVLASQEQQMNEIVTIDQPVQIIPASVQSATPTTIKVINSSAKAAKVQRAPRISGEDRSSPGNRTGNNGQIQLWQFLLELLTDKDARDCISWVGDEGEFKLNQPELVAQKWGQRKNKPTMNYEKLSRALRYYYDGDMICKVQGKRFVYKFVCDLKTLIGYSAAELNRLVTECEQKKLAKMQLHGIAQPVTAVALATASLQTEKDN
# How it was run: as §1
# ERG = molecular target: T4, ERG (Homo sapiens, UniProt P11308 1-479); settings: protein: recombinant; tags: N-terminal GST; dsDNA, one strand shown
# T4 sequence: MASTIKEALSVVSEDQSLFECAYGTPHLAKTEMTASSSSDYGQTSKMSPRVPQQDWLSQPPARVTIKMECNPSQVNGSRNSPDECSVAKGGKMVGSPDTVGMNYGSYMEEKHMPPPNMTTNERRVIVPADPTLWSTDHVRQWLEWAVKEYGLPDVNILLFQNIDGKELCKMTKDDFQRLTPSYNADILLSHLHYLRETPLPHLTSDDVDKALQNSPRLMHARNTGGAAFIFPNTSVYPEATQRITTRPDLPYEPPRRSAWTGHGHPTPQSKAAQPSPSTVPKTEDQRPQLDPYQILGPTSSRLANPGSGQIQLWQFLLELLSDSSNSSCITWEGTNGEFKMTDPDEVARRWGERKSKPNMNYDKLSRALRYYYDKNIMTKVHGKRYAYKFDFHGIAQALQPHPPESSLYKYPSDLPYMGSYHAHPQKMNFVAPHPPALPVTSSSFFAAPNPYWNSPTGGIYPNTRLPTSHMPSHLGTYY
# How it was run: as §1
# ELF1 = ELF1 (Homo sapiens, UniProt P32519 1-619); settings: protein: recombinant; tags: N-terminal GST; dsDNA, one strand shown
# ELF1, sequence (P32519 whole entry): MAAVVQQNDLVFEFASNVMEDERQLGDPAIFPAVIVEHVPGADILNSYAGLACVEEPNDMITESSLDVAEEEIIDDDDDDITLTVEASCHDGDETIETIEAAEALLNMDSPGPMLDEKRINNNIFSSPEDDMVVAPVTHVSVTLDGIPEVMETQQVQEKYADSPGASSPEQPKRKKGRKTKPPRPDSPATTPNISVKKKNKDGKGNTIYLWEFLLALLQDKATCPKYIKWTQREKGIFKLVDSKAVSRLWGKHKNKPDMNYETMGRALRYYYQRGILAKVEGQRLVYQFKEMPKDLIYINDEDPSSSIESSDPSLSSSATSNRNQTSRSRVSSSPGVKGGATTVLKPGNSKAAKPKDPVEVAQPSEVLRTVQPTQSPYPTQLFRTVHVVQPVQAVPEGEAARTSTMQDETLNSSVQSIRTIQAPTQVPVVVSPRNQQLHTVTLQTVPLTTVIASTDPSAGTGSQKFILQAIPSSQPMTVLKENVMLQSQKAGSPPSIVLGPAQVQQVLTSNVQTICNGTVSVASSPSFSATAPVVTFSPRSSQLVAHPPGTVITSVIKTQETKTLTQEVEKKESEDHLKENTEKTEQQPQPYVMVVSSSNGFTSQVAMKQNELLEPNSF
# How it was run: as §1
# EHF = molecular target: T5, EHF (Homo sapiens, UniProt Q9NZC4 1-300); settings: protein: recombinant; tags: N-terminal GST; dsDNA, one strand shown
# T5 sequence: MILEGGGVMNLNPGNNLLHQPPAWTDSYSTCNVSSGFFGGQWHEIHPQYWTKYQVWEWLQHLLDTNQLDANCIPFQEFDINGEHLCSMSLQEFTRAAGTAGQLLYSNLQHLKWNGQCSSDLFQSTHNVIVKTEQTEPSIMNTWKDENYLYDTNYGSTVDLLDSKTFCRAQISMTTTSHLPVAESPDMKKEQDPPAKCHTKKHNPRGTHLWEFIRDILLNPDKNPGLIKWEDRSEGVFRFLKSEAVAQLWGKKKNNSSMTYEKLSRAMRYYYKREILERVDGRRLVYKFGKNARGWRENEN
# How it was run: as §1
# SPI1 = SPI1 (Homo sapiens, UniProt P17947 1-270); settings: protein: recombinant; tags: N-terminal GST; dsDNA, one strand shown
# How it was run: as §1
# SPIB = SPIB (Homo sapiens, UniProt Q01892 1-262); settings: protein: recombinant; tags: N-terminal GST; dsDNA, one strand shown
# SPIB, sequence (Q01892 whole entry): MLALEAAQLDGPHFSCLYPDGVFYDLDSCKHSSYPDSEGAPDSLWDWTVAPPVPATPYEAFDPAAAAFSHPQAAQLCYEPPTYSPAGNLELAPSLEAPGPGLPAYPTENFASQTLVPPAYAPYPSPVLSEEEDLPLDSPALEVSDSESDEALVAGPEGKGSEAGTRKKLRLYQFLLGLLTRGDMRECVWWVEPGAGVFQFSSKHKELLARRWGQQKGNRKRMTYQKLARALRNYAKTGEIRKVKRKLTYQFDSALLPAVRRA
# How it was run: as §1
# ELK3 = molecular target: T6, ELK3 (Homo sapiens, UniProt P41970 1-407); settings: protein: recombinant; tags: N-terminal GST; dsDNA, one strand shown
# T6 sequence: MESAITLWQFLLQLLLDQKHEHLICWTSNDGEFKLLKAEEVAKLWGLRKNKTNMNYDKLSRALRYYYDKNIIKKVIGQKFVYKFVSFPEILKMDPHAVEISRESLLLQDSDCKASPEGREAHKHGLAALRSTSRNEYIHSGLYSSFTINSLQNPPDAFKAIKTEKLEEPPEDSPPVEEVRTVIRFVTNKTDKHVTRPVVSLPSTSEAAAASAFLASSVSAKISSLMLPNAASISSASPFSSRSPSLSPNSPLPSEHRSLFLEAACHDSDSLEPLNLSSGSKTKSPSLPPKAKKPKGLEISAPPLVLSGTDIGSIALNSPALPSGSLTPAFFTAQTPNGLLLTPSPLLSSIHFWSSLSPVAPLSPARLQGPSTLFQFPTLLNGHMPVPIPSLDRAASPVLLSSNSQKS
# How it was run: as §1
# FEV = molecular target: T7, FEV (Homo sapiens, UniProt Q99581 1-238); settings: protein: recombinant; tags: N-terminal GST; dsDNA, one strand shown
# T7 sequence: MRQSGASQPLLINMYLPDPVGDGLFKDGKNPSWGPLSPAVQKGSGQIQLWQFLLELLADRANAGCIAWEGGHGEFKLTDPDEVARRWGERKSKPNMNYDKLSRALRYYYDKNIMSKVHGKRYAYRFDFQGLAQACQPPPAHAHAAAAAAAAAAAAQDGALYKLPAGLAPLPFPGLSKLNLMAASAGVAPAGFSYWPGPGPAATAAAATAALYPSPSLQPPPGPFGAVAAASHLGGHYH
# How it was run: as §1
# ETV5 = ETV5 (Homo sapiens, UniProt P41161 1-510); settings: protein: recombinant; tags: N-terminal GST; dsDNA, one strand shown
# ETV5, sequence (P41161 whole entry): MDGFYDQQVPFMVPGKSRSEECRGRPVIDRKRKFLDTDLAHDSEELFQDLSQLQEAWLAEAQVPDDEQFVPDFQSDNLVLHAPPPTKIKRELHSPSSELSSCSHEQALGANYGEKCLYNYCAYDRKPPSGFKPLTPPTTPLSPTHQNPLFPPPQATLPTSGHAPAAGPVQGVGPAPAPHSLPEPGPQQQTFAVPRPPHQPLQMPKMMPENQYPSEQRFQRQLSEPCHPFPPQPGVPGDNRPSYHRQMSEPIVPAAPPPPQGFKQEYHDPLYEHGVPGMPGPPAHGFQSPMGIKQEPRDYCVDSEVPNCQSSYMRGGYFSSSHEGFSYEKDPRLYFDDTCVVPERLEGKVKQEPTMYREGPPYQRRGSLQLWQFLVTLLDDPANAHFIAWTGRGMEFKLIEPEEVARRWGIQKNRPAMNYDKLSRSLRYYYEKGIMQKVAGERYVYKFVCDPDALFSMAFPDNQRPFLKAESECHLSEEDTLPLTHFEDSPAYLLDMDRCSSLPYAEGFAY
# How it was run: as §1
# HSF1 = HSF1 (Homo sapiens, UniProt Q00613 1-529); settings: protein: recombinant; tags: N-terminal GST; chain copies: 3; dsDNA, one strand shown
# HSF1, sequence (Q00613 whole entry): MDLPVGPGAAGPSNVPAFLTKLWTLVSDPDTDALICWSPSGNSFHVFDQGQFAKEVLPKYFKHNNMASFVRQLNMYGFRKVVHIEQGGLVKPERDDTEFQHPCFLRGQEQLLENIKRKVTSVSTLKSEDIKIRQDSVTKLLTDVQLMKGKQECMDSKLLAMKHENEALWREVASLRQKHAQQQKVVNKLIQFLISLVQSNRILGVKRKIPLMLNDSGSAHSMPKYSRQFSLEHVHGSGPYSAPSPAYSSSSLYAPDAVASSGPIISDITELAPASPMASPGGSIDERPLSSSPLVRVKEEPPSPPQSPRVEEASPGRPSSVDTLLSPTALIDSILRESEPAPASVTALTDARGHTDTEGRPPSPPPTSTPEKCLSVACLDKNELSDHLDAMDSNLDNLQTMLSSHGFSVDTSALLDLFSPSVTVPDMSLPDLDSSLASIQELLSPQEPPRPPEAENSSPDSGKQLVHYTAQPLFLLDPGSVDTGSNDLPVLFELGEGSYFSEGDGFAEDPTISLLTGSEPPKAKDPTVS
# How it was run: as §1
# SPIC = molecular target: T8, SPIC (Homo sapiens, UniProt Q8N5J4 1-248); settings: protein: recombinant; tags: N-terminal GST; dsDNA, one strand shown
# T8 sequence: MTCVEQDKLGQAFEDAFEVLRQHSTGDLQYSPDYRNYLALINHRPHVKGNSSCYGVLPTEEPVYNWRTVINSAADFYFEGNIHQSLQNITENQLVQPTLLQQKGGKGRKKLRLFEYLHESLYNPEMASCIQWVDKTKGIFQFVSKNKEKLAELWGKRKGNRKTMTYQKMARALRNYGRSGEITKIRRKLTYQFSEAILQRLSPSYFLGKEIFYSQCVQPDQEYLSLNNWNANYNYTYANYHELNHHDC
# How it was run: as §1
# ELF4 = ELF4 (Homo sapiens, UniProt Q99607 1-663); settings: protein: recombinant; tags: N-terminal GST; dsDNA, one strand shown
# ELF4, sequence (Q99607 whole entry): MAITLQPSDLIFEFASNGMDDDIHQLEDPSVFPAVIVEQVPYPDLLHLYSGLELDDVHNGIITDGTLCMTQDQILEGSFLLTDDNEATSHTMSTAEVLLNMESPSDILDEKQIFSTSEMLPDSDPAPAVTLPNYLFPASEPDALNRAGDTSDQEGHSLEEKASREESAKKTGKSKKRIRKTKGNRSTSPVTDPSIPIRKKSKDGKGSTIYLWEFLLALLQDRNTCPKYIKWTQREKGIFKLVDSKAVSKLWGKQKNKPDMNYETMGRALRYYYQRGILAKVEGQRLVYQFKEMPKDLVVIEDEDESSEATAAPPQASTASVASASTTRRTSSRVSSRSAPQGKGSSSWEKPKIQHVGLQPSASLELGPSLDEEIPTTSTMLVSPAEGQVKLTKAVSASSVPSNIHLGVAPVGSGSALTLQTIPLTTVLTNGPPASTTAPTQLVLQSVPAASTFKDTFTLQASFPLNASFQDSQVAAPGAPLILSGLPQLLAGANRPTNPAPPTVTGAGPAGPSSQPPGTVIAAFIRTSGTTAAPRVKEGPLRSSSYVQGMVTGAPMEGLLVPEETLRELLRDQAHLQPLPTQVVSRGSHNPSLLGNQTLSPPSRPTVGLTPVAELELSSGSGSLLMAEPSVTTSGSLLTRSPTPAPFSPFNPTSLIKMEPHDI
# How it was run: as §1
# ELK4 = molecular target: T9, ELK4 (Homo sapiens, UniProt P28324-2 1-405); settings: protein: recombinant; tags: N-terminal GST; dsDNA, one strand shown
# T9 sequence: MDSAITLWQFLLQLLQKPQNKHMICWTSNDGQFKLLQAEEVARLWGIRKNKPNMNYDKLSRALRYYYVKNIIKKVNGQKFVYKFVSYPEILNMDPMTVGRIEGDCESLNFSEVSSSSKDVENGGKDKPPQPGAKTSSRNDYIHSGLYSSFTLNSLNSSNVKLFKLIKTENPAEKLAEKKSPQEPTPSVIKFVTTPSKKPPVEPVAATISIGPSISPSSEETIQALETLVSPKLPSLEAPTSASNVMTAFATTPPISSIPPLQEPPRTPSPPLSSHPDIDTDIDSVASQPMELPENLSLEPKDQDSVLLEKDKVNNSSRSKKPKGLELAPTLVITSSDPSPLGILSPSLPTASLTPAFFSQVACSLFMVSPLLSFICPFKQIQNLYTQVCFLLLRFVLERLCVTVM
# How it was run: as §1
# ETV2 = molecular target: T10, ETV2 (Homo sapiens, UniProt O00321 1-342); settings: protein: recombinant; tags: N-terminal GST; dsDNA, one strand shown
# T10 sequence: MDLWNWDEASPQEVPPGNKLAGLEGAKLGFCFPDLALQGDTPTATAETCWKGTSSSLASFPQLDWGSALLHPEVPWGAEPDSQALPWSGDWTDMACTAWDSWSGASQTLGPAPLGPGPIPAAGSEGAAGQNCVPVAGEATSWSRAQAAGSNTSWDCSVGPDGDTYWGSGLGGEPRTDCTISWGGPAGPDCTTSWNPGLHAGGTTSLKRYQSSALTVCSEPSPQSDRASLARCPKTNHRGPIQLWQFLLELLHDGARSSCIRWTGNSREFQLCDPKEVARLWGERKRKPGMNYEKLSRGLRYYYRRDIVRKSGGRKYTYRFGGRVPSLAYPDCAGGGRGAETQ
# How it was run: as §1
# ELF3 = molecular target: T11, ELF3 (Homo sapiens, UniProt P78545 1-371); settings: protein: recombinant; tags: N-terminal GST; dsDNA, one strand shown
# T11 sequence: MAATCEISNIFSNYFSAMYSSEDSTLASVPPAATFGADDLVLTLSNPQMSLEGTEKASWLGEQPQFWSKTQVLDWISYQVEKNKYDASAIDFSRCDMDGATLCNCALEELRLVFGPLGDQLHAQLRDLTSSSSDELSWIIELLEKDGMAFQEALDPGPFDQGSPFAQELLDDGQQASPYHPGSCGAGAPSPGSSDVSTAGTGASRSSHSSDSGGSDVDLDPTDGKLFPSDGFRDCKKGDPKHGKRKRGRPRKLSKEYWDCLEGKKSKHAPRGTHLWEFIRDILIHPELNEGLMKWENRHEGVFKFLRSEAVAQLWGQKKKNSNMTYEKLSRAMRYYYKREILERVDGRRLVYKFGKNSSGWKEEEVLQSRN
# How it was run: as §1
# CRX = CRX (Homo sapiens, UniProt O43186 1-299); settings: protein: recombinant; tags: N-terminal GST; dsDNA, one strand shown
# CRX, sequence (O43186 whole entry): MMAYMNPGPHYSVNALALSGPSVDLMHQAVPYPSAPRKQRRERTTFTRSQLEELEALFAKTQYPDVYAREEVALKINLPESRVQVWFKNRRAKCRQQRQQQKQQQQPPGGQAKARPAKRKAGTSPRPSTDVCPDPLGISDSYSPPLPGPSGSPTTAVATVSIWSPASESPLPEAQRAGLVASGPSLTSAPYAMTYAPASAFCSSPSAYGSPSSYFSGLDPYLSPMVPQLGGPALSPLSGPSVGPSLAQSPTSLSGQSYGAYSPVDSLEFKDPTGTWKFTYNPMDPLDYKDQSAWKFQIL
# How it was run: as §1
# ETV1 = ETV1 (Homo sapiens, UniProt P50549 1-477); settings: protein: recombinant; tags: N-terminal GST; dsDNA, one strand shown
# ETV1, sequence (P50549 whole entry): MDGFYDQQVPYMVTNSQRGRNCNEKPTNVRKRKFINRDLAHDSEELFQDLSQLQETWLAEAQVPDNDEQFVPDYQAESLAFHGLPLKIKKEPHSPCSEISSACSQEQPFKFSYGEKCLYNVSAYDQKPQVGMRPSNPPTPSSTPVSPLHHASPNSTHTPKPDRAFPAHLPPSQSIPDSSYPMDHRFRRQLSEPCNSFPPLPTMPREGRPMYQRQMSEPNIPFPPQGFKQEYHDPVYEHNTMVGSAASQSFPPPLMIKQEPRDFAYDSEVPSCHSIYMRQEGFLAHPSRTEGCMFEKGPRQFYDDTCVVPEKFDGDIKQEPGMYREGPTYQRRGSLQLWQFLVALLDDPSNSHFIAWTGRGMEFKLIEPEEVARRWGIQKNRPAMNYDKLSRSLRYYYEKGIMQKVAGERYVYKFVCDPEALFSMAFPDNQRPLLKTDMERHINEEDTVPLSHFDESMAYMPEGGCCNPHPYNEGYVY
# How it was run: as §1
sequence,measurement,setting,value
CATTCG,binding signal,FLI1,"1.25 fold enrichment (6-mer frequency, TF over GST control)"
same,binding signal,ELK1,"1.11 fold enrichment (6-mer frequency, TF over GST control)"
same,binding signal,GABPA,"1.17 fold enrichment (6-mer frequency, TF over GST control)"
same,binding signal,ERG,"1.21 fold enrichment (6-mer frequency, TF over GST control)"
same,binding signal,ELF1,"1.28 fold enrichment (6-mer frequency, TF over GST control)"
same,binding signal,EHF,"1.08 fold enrichment (6-mer frequency, TF over GST control)"
same,binding signal,SPI1,"1.26 fold enrichment (6-mer frequency, TF over GST control)"
same,binding signal,SPIB,"1.15 fold enrichment (6-mer frequency, TF over GST control)"
same,binding signal,ELK3,"1.24 fold enrichment (6-mer frequency, TF over GST control)"
same,binding signal,FEV,"1.17 fold enrichment (6-mer frequency, TF over GST control)"
same,binding signal,ETV5,"1.09 fold enrichment (6-mer frequency, TF over GST control)"
same,binding signal,HSF1,"1.64 fold enrichment (6-mer frequency, TF over GST control)"
same,binding signal,SPIC,"1.3 fold enrichment (6-mer frequency, TF over GST control)"
same,binding signal,ELF4,"1.18 fold enrichment (6-mer frequency, TF over GST control)"
same,binding signal,ELK4,"1.05 fold enrichment (6-mer frequency, TF over GST control)"
same,binding signal,ETV2,"1.22 fold enrichment (6-mer frequency, TF over GST control)"
same,binding signal,ELF3,"1.25 fold enrichment (6-mer frequency, TF over GST control)"
same,binding signal,CRX,"1.14 fold enrichment (6-mer frequency, TF over GST control)"
same,binding signal,ETV1,"1.16 fold enrichment (6-mer frequency, TF over GST control)"
